Experimental data: the antibiotic and cytotoxicity screens of Wong et al. (2023)
The whole screen tested about 39,000 compounds, of which about 3,300 (8.5%) were called active. The sample as a whole holds a higher share of actives than the screen did.

These compounds were tested on HepG2 (assay: cytotoxicity call (relative viability < 0.9)). Settings: 10 µM.

| Structure (SMILES) | cytotoxicity call |
| --- | --- |
| COc1ccc(S(=O)(=O)Nc2cccc3c2O[C@H](CN(C)Cc2ccc(-c4ccccc4)cc2)[C@H](C)CN([C@H](C)CO)C3=O)cc1 | inactive |
| CCCCCCCCCCCC(=O)OCN1C(=O)CCc2ccc(OCCCCN3CCN(c4cccc(Cl)c4Cl)CC3)cc21 | inactive |
| C[C@H]1CN([C@@H](C)CO)C(=O)c2cccc(NC(=O)c3nc4ccccc4s3)c2O[C@@H]1CN(C)C(=O)Nc1ccc(F)cc1 | inactive |
| C[C@@H]1CCCCO[C@@H](CN(C)S(=O)(=O)c2ccc(F)cc2)[C@@H](C)CN([C@@H](C)CO)C(=O)c2cc(NC(=O)c3ccccc3)ccc2O1 | inactive |
| C=C(C)[C@]1(O)OC(=O)C=C1OC | inactive |
| COc1ccc(NC(=O)Nc2ccc3c(c2)C(=O)N([C@H](C)CO)C[C@@H](C)[C@H](CN(C)CC2CC2)OCCCC[C@H](C)O3)cc1 | inactive |
| CC(C)NC(=O)Nc1ccc2c(c1)CC(=O)N([C@@H](C)CO)C[C@H](C)[C@H](CN(C)S(=O)(=O)c1ccc(Cl)cc1)O2 | inactive |
| NC[C@H]1CN(Cc2ccc(F)cc2)CCO1 | inactive |
| C[C@@H]1CN([C@H](C)CO)C(=O)Cc2cc(NC(=O)Nc3ccccc3)ccc2O[C@@H]1CN(C)Cc1ccc(C(F)(F)F)cc1 | active |
| C[C@H]1CN([C@@H](C)CO)C(=O)c2cccc(NS(=O)(=O)c3ccccc3)c2O[C@@H]1CN(C)Cc1ccc(-c2ccccc2)cc1 | inactive |
| Cc1cc(C)c2c(c1)[C@@H](N(Cc1cc(C(F)(F)F)cc(C(F)(F)F)c1)c1nnn(C)n1)CCCN2C[C@H]1CC[C@H](C(=O)O)CC1 | active |
| C[C@@H]1CCCCO[C@H](CN(C)C(=O)Nc2ccc(F)cc2)[C@H](C)CN([C@H](C)CO)C(=O)c2cc(NC(=O)Nc3ccc(F)cc3)ccc2O1 | inactive |
| C[C@H](CO)N1C[C@H](C)[C@H](CN(C)C(=O)Nc2ccc(C(F)(F)F)cc2)OCCCC[C@H](C)Oc2ccc(NC(=O)CCC(F)(F)F)cc2C1=O | inactive |
| COc1c(O)cc2oc3cc(O)c(CC=C(C)C)c(O)c3c(=O)c2c1CC=C(C)C [alpha-MANGOSTIN ] | active |
| C[C@H](CO)N1C[C@H](C)[C@@H](CN(C)S(=O)(=O)c2cn(C)cn2)Oc2ncc(C3=CCCC3)cc2C1=O | inactive |
| CN1C(=O)c2cc(NC(=O)c3ccc(C(F)(F)F)cc3)ccc2OC[C@@H]2O[C@@H](CC(=O)NC3Cc4ccccc4C3)CC[C@H]21 | inactive |
| C[C@@H]1CN([C@H](C)CO)C(=O)c2cc(NC(=O)Nc3ccc(F)cc3)ccc2O[C@@H](C)CCCCO[C@H]1CN(C)S(=O)(=O)c1ccc(Cl)cc1 | active |
| COc1ccc2c3c(n(c2c1)C)[C@@H](CO)N(CC1CCOCC1)C[C@]13CN(C1)C(=O)c1cccc(c1)F | inactive |
| COc1ccc(cc1)CN1C[C@]2(CN(C2)C(=O)Cc2ccncc2)c2c([nH]c3cc(ccc23)OC)[C@H]1CO | inactive |
| Cc1noc(C)c1NC(=O)N[C@H]1CC[C@H](CC(=O)N2CCN(C)CC2)O[C@@H]1CO | inactive |

| Structure (SMILES) | cytotoxicity call |
| --- | --- |
| O=C(C[C@H]1C[C@H]2c3cc(NS(=O)(=O)c4ccc(F)cc4)ccc3O[C@H]2[C@@H](CO)O1)NCc1ccccn1 | inactive |
| Cc1noc(C)c1S(=O)(=O)N(C)C[C@H]1Oc2c(NS(=O)(=O)c3ccccc3)cccc2C(=O)N([C@@H](C)CO)C[C@H]1C | inactive |
| C[C@H](CO)N1C[C@H](C)[C@@H](CN(C)Cc2ccc(C(=O)O)cc2)Oc2ccc(NC(=O)Nc3ccc(C(F)(F)F)cc3)cc2C1=O | inactive |
| Cc1noc(C)c1S(=O)(=O)Nc1ccc2c(c1)C(=O)N([C@@H](C)CO)C[C@@H](C)[C@@H](CN(C)S(=O)(=O)c1ccccc1)O2 | inactive |
| C[C@H]1CN([C@@H](C)CO)C(=O)Cc2cc(NC(=O)C3CC3)ccc2O[C@@H]1CN(C)S(=O)(=O)c1cccs1 | inactive |
| Cc1noc(C)c1NC(=O)Nc1ccc2c(c1)C(=O)N([C@@H](C)CO)C[C@@H](C)[C@@H](CN(C)C(=O)Nc1ccc(F)cc1)OCCCC[C@@H](C)O2 | inactive |
| Cc1noc(C)c1S(=O)(=O)Nc1ccc2c(c1)C(=O)N([C@H](C)CO)C[C@@H](C)[C@@H](CN(C)Cc1ccccc1)O2 | inactive |
| C[C@H]1CCCCO[C@H](CN(C)C(=O)Nc2ccccc2)[C@@H](C)CN([C@@H](C)CO)C(=O)c2cc(NS(=O)(=O)c3ccc(Cl)cc3)ccc2O1 | inactive |
| Cc1ccc(S(=O)(=O)N[C@@H]2CC[C@@H](CC(=O)N3CCC(Cc4ccccc4)CC3)O[C@@H]2CO)cc1 | inactive |
| COc1ccccc1CNC(=O)C[C@H]1C[C@@H]2c3cc(NC(=O)C4CCOCC4)ccc3O[C@@H]2[C@@H](CO)O1 | inactive |
| COc1ccc(NC(=O)Nc2cccc3c2O[C@@H](CN(C)CC2CCCCC2)[C@H](C)CN([C@H](C)CO)C3=O)cc1 | inactive |
| CC(=O)Oc1ccccc1C(=O)Nc1ncc([N+](=O)[O-])s1 | active |
| C[C@H](CO)N1C[C@H](C)[C@@H](CN(C)Cc2ccc3c(c2)OCO3)Oc2ccc(NC(=O)Nc3ccc(C(F)(F)F)cc3)cc2CC1=O | active |
| C[C@H](CO)N1C[C@H](C)[C@H](CN(C)Cc2ccncc2)Oc2ccc(NC(=O)CCCN(C)C)cc2C1=O | inactive |
| C[C@@]1(NC(=O)Cc2ccc(S(=O)(=O)N3CCOCC3)s2)CCS(=O)(=O)C1 | inactive |
| CC1COC2=C1C(=O)C(=O)c1c2ccc2c1CCCC2(C)C (stereo not given) | active |
| COc1ccc(NC(=O)Nc2cccc3c2O[C@H](CN(C)S(C)(=O)=O)[C@@H](C)CN([C@H](C)CO)C3=O)cc1 | inactive |
| C[C@]12C[C@@H]3C[C@](C)(C1)C[C@@](N)(C3)C2 | inactive |
| O=C(NO)c1ccc(C(=O)N/N=C/[C@H](O)[C@@H](O)[C@H](O)[C@H](O)CO)cc1 | inactive |
| C[C@@H]1CCCCO[C@H](CN(C)S(=O)(=O)c2cn(C)cn2)[C@@H](C)CN([C@@H](C)CO)C(=O)c2cc(NC(=O)c3ccncc3)ccc2O1 | inactive |
